# Laboratory results taken from PubChem BioAssay AID686954 (Sanford-Burnham Center for Chemical Genomics, 2013).
# About 240 (0.8%) of roughly 30,000 compounds were called active.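 How the source made its calls: active means at 10 µM dose, at least 30% inhibition, measured as corrected fluorescence normalized to stimulator and neutral control wells; inactive means the rest.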 What follows is part of a selection rich in actives, with near analogues and random picks from the rest. Peptide text beside a SMILES is read from it. * marks the point of attachment. Bz = O=C(c1ccccc1)*
# Target: Protein artemis (Homo sapiens) (UniProt Q96SD1)
# Experiment: Artemis endonuclease inhibitors, primary screen, biochemical, fluorescence intensity, FAM/BHQ-1 hairpin substrate (AID 686954)
# Details: recombinant Artemis, quenched FAM hairpin cleavage fluorescence; at 10 µM; stronger effect = higher value
# Sequence of Protein artemis (Homo sapiens) (Q96SD1 whole entry, looked up): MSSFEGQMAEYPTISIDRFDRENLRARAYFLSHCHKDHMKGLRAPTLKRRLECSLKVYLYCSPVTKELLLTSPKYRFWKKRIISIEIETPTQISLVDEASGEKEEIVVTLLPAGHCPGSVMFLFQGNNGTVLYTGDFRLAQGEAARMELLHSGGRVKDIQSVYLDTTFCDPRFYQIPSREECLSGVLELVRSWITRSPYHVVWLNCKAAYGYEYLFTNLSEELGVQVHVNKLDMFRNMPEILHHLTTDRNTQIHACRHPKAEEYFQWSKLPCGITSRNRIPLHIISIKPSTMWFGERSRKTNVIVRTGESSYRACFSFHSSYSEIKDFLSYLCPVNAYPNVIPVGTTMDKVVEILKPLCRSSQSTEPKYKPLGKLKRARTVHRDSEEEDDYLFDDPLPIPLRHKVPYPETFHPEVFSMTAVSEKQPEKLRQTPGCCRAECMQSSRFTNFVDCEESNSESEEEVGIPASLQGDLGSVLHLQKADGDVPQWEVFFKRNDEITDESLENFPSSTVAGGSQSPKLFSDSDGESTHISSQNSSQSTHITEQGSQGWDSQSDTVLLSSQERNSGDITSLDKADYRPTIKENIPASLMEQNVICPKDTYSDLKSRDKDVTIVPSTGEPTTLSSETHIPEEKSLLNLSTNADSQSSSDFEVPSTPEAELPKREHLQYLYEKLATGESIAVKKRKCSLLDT
row,Compound,inhibition
1,O=C(N/N=C/c1ccsc1)c1cc(O)cc(O)c1,10.2% (inactive)
2,N#CCCn1cnc2ccccc21,0.47% (inactive)
3,CSc1ccc(C#N)cc1NC(=O)c1cccc(Cl)c1,-11% (inactive)
4,Cc1c(NC(=O)c2cc(-c3ccc(Cl)s3)nc3ccccc23)c(=O)n(-c2ccccc2)n1C,11.2% (inactive)
5,NC(=O)COc1ccc(/C=N/NC(=O)C2CCCN2S(=O)(=O)c2ccc(Cl)cc2)cc1 (configuration not stated),0.47% (inactive)
6,O=C(c1ccccc1)C(Cn1cncn1)C(Sc1ccccc1)c1ccccc1 (configuration not stated),7.82% (inactive)
7,O=c1c2ccccc2nc2n1C(CSCc1ccccc1)CS2 (configuration not stated),2.82% (inactive)
8,COc1cc(C(=S)N2CCOCC2)cc(OC)c1OC(=O)c1cc([N+](=O)[O-])cc([N+](=O)[O-])c1,5.88% (inactive)
9,COc1ccc(-c2c(C(C)=O)c(C)nc3sc4c(=O)n(-c5ccc(C)cc5)nnc4c23)cc1,11.3% (inactive)
10,CC(C)NC(=O)C(=O)NCCCOC(C)C,-3.28% (inactive)
11,COc1ccccc1NS(=O)(=O)N(C)C,4.92% (inactive)
12,CC(=O)N/C(=C/c1ccc(Cl)cc1)C(=O)NCCc1c[nH]c2ccccc12,-1.86% (inactive)
13,CCCCOC(=O)Cn1c(=O)n(CC(=O)OCCCC)c2cc(C)ccc21,6.83% (inactive)
14,COC(=O)C(C(=O)Nc1cccc(C)n1)C1CCCCCC1 (configuration not stated),-2.41% (inactive)
15,Cc1ccc(Cn2c(NC(=O)c3ccco3)nc3ccccc32)cc1,0.73% (inactive)
16,CC(C)OC(=O)CN1C(=O)c2ccccc2C1=O,-7.81% (inactive)
17,CC(=O)Oc1ccc(NC(=O)CCC2CCCCC2)c(C(=O)O)c1,-1.44% (inactive)
18,CCCC1(C(=O)OCC)NC(c2ccc(N(C)C)cc2)C2C(=O)N(c3ccc4c(c3)OCCO4)C(=O)C21 (configuration not stated),-2.24% (inactive)
19,O=c1c2ccccc2nc2n1C(CSc1ccc(Cl)cc1)CN2 (configuration not stated),3.79% (inactive)
20,O=C(NC(Cc1ccccc1)C(=O)N1CCCC1C(=O)O)c1ccccc1 (stereo not drawn) (Bz-Phe-Pro-OH; configuration not given here),3.37% (inactive)
21,Cc1ccc(/C=N/NC(=O)C(NC(=O)c2ccccc2)c2n[nH]c(=O)c3ccccc23)cc1 (configuration not stated),10.5% (inactive)
22,CCn1c(COc2ccccc2)nnc1SCC(=O)Nc1ccc2c(c1)OCCO2,-7.11% (inactive)
23,Cc1sc(NC(=O)C2C3CCC(O3)C2C(=O)O)c(C(=O)OC(C)C)c1-c1ccc(Cl)cc1 (configuration not stated),34% (active)
24,CC(C)(C)Cc1nnc(NC(=O)c2cc(-c3ccccc3)nc3ccccc23)s1,13.6% (inactive)
25,CC(C)(CSc1nncn1/N=C/c1ccco1)NS(=O)(=O)c1ccc(Cl)cc1,-7.17% (inactive)

row,Compound,inhibition
1,Cc1ccc2nc(SC(C)C(=O)NCc3ccco3)[nH]c2c1 (configuration not stated),4.88% (inactive)
2,O=C1Nc2ccc(Br)cc2/C1=N/N=C/C1=C(N2CCOCC2)C(=C\c2ccccc2)/CC1,30.1% (active)
3,Cc1cc(N=CC2=C(O)CCCC2=O)no1,-4.13% (inactive)
4,O=c1c2ccccc2nc2n1C(CSc1ccc(F)cc1)CN2 (configuration not stated),-16.9% (inactive)
5,O=C(N/N=C/c1ccc(O)c(O)c1)C1c2ccccc2Oc2ccccc21,30.2% (active)
6,COc1cc(CNCc2cccs2)cc(Br)c1OC,-2.14% (inactive)
7,CC(C)NC(=O)CSc1ccccc1C(=O)NCc1ccc2c(c1)OCO2,-4.49% (inactive)
8,CC(=O)Oc1ccc(C)cc1N1C(=O)c2ccc(C(=O)O)cc2C1=O,0.06% (inactive)
9,COc1ccc(CC(=O)Nc2nc3n(n2)C(c2ccccc2)CC(=O)N3)cc1OC (configuration not stated),-12.5% (inactive)
10,O=C(Cn1c(-c2cscn2)nc2ccccc21)Nc1ccc(Cl)cc1,6.18% (inactive)
11,O=C(N/N=C\c1ccc(-c2ccc(Cl)c(Cl)c2)o1)C(=O)N1CCCC1,10.4% (inactive)
12,CC(=O)Cc1nsc(NC(=O)c2ccc(COc3ccc(C)cc3)o2)n1,-5.26% (inactive)
13,CCN(CC)c1nc(-c2ccccc2)cc(C(F)(F)F)c1C#N,-3.86% (inactive)
14,Cc1ccc(/C=N\n2c(-c3ccccc3)n[nH]c2=S)s1,4.19% (inactive)
15,O=C1CC(C(F)(F)C(F)(F)C(F)(F)C(F)(F)F)=Nc2ccccc2N1,-10.2% (inactive)
16,CCCCOC(=O)Nc1sc2nc(C)cc(C)c2c1-n1cccc1,6.76% (inactive)
17,Cc1ccc(Cn2c(C)nc3c(c2=O)c2nc4ccccc4nc2n3Cc2ccco2)cc1,40.3% (active)
18,Cc1cc(N2C(=O)C(=O)/C(=C(/O)c3ccc(Cl)cc3)C2c2cccc(Br)c2)no1 (configuration not stated),40% (active)
19,CC(C)C(c1nnnn1CCc1ccccc1)N1CCN(C(=O)c2ccco2)CC1 (configuration not stated),-0.73% (inactive)
20,N#C/C(=C(/O)COc1cccc2ccccc12)c1nc2ccccc2[nH]1,-3.72% (inactive)
21,O=C1OC(c2ccc(Cl)cc2)=N/C1=C\c1cccnc1,-6.03% (inactive)
22,c1ccc(Nc2nc(-c3ccncc3)cs2)nc1,-4.36% (inactive)
23,COc1ccc(-c2nn(-c3ccccc3)cc2C(=O)Nc2nc(CC(C)=O)ns2)cc1,45.9% (active)
24,C=CCNc1cnn(-c2ccc(C)cc2)c(=O)c1Cl,3.95% (inactive)
25,O=C(CN(Cc1ccccc1)C(=O)c1ccc2c(c1)OCCO2)NCc1ccc2c(c1)OCO2,-2.04% (inactive)

row,Compound,inhibition
1,Cc1nn(Cc2ccccc2Cl)c(C)c1NC(=O)Cn1nc([N+](=O)[O-])c(Cl)c1C,1.31% (inactive)
2,COc1ccc(-c2nn(-c3ccccc3)cc2C(=O)Nc2nccs2)cc1OC,27.5% (inactive)
3,Cc1nnc(SCC(=O)NCCOc2ccc(Cl)cc2)n1-c1ccccc1,-3.78% (inactive)
4,COc1ccc(-n2nnnc2SCc2nc(N)nc(N3CCOCC3)n2)cc1,-0.42% (inactive)
5,COc1ccc(C(=O)Oc2cc(/C=N/NS(=O)(=O)c3ccc(C)cc3)ccc2OC)cc1,4.47% (inactive)
6,O=C(Cc1ccc(S(=O)(=O)N2CCCC2)s1)NC1CCCCCC1,0.64% (inactive)
7,Cc1ccc(SCC(=O)Nc2ncc(C)s2)cc1,3.54% (inactive)
8,CCOC(=O)C1=C(CNC2CCCCC2)NC(=O)NC1c1cc(C)ccc1C (configuration not stated),-5.92% (inactive)
9,NC(=O)C1CCN(C(=O)c2ccc(C(F)(F)F)cc2)CC1,-5.95% (inactive)
10,CCOc1cc(C(=S)N2CCOCC2)ccc1O,44.1% (active)
11,O=C(CSc1nnc(-c2ccco2)n1-c1ccccc1)NCCc1ccccc1,5.03% (inactive)
12,CCC(C)NC(=O)c1cc(Cl)ccc1OC (configuration not stated),1.25% (inactive)
13,CCOC(=O)c1cnc(-c2ccccc2)nc1Oc1ccc(C)cc1,7.75% (inactive)
14,Cc1ccc(C(=O)OC2=CC(=O)CC(C)(C)C2)cc1,-0.31% (inactive)
15,Cc1ccc(C(=O)Nc2c(C#N)c(C)c(C)n2Cc2ccccc2)cc1,-5.83% (inactive)
16,Cn1c(CO)cnc1SCc1ccccc1,-0.47% (inactive)
17,CC1(C)CCCC2=C1CC1C(=O)N(c3ccccc3)C(=O)C1C2 (configuration not stated),-1.84% (inactive)
18,CC1CCc2c(c3ccccc3[nH]c2=O)O1 (configuration not stated),13.8% (inactive)
19,Cc1cccc(C(=O)N2CCCN(C(=O)c3cccc(C)c3)CC2)c1,4.29% (inactive)
20,O=C(/C=C/c1cc2c(cc1Br)OCO2)NCc1ccc(Cl)cc1,-4.49% (inactive)
21,NC(=O)c1ccccc1NC(=O)c1ccccc1F,3.21% (inactive)
22,CN1CCN(S(=O)(=O)c2ccc(N3CCN(S(=O)(=O)c4cccs4)CC3)nc2)CC1,-9.36% (inactive)
23,COc1cccc(-c2cc(C(=O)N/N=C/c3ccc(OC)c(COC(C)=O)c3)c3ccccc3n2)c1,9.16% (inactive)
24,Cc1ccccc1NC(=S)Nc1cccc([N+](=O)[O-])c1,2.56% (inactive)
25,CC(C)(C)NS(=O)(=O)CC12CCC(CC1=O)C2(C)C (configuration not stated),-3.02% (inactive)

row,Compound,inhibition
1,O=C(Nc1ccc(-n2ccnc2P(=O)(O)c2ccccc2)cc1)c1ccccc1Br,4.42% (inactive)
2,Cc1ccc(C2NC(=S)NC3=C2N2CCC3CC2)cc1 (configuration not stated),-3.09% (inactive)
3,CC(C)(O)C(=O)NN(C(=O)c1ccccc1)c1cccc(Br)c1,-17.1% (inactive)
4,Cc1cccc(NC(=S)Nc2ccc(Br)cc2)c1,-9.18% (inactive)
5,CCC(=O)NC(Nc1nc2ccc(C)cc2s1)(C(=O)OC)C(F)(F)F (configuration not stated),-8.44% (inactive)
6,COc1cccc(CNc2nc3nc4c(c(=O)n3[nH]2)CCC4)c1,-6.09% (inactive)
7,COCCNc1nc(-n2nc(C)cc2C)nc2sc3c(c12)CCCC3,52.7% (active)
8,CCCn1c(C)cc(C(=O)COC(=O)c2c(C)nn(-c3ccccc3)c2C)c1C,10.5% (inactive)
9,O=C(Nc1ccccc1Cl)O/N=C(/c1ccccc1)c1ccccn1,6.79% (inactive)
10,Cc1cccc(-n2cnc(C(=O)Nc3cccnc3)c2)n1,9.43% (inactive)
11,O=C(NN1C(=O)C2C3C=CC(C4CC34)C2C1=O)c1ccc(Cl)cc1 (configuration not stated),-4.12% (inactive)
12,CCOC(=O)C(=O)Nc1nc(-c2ccccc2)c(CC)s1,2.06% (inactive)
13,O=C(/C=N/O)Nc1ccccc1,16.8% (inactive)
14,CC1(C)Cc2ccccc2-c2nnc(-c3cccc(O)c3)n21,-6.85% (inactive)
15,Cn1c(=O)c2c(n(Cc3ccccc3)c1=O)NC(=O)C2CC(=O)N1CCc2ccccc2C1 (configuration not stated),6.23% (inactive)
16,CCN(Cc1ccncc1)C(=O)c1cccc(S(=O)(=O)N2CCOCC2)c1,-1.99% (inactive)
17,CCOC(=O)c1cc(C#N)c(N2CCCCC2)nc1-c1ccccc1,1.24% (inactive)
18,CC(=O)N1Cc2ccccc2CC1C(=O)O (configuration not stated),-0.69% (inactive)
19,CCC1(C)Cc2c(sc3nc(SC)nc(N)c23)CO1 (configuration not stated),-3.48% (inactive)
20,CCN1CCN(C(=O)/C=C\C(=O)O)CC1,0.01% (inactive)
21,O=C(O)C1CCN1C1CCCCC1 (configuration not stated),0.02% (inactive)
22,Cc1cc2c(cc1C)N(C(=O)CN1C(=O)c3ccccc3C1=O)C(C)(C)c1ssc(=S)c1-2,2.13% (inactive)
